{"source": "PubChem BioAssay AID1851", "about": "(National Center for Advancing Translational Sciences (NCATS), 2009)", "note": "Several values for one entry are separate records, joined by “and”; a condition that tells them apart may be missing. Equal values may be shown once. Screen size: about 16,000 compounds; about 4,000 (25%) were called active. Inconclusive results (about 26%) are left out. Calls come from the whole dose curve; as a rule, active = well fitted curve in the direction sought with a large enough effect; inconclusive = small, poorly fitted or top-dose-only effect, or effect the other way; inactive = no such curve, though single readings can be large or run the other way. Not all results are given here. % is set by controls: 0 for no effect and ±100 for the full control effect."}
{"target": "Cytochrome P450 2C9 (Homo sapiens) (UniProt P11712)", "sequence (P11712 whole entry, looked up)": "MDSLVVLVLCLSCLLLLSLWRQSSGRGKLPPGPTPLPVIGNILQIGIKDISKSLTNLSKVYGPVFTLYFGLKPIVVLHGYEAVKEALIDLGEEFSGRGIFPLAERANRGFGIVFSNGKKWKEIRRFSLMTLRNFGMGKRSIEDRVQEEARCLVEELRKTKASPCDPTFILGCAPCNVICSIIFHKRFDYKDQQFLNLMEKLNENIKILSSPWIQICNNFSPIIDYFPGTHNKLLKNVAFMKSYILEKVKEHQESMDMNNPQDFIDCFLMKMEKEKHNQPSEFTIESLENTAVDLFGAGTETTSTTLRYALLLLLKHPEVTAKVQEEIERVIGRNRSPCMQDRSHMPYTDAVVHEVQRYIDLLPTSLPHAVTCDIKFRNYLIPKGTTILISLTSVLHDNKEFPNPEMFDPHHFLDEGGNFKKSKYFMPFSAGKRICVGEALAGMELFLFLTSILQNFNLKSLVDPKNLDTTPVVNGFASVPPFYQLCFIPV", "test": "Cytochrome panel assay with activity outcomes", "details": "recombinant CYP, pro-luciferin dealkylation, luminescence, p450-cyp2c9; series mostly up to 57.1 µM"}
{"smiles": "CC(=O)NC1=NC(=O)C(C)S1", "note": "(stereo not given)", "AC50": "inactive"}
{"smiles": "O=C(NC1CCCCC1)C(c1ccccc1)N1CCOCC1", "note": "(stereo not given)", "AC50": "inactive"}
{"smiles": "O=C(O)C(Cc1cccs1)C(=O)O", "activity, negative = inhibition": "-6.54% [at 11.4 µM] (inactive)"}
{"smiles": "CCS(=O)(=O)c1ccc2oc(Nc3cc(C)cc(C)c3)nc2c1", "AC50": "8.91 µM (active)"}
{"smiles": "O=[N+]([O-])c1cc(/C=N/O)ccc1SCc1ccccc1", "AC50": "inactive"}
{"smiles": "COC(=O)C/C=C\\[C@@H](C)[C@@H]1C=C[C@H](OC(C)=O)[C@H](COC(C)=O)O1", "activity, negative = inhibition": "14.8% [at 11.4 µM] (inactive)"}
{"smiles": "S=c1c2[nH]cnc2ncn1CCSc1ncnc2nc[nH]c12", "activity, negative = inhibition": "-0.398% [at 11.4 µM] (inactive)"}
{"smiles": "CC(C)(N=NC(C)(C)C(=N)N)C(=N)N", "activity, negative = inhibition": "0.959% [at 11.4 µM] (inactive)"}
{"smiles": "c1ccc(CCNCc2ccco2)nc1", "activity, negative = inhibition": "0.412% [at 11.4 µM] (inactive)"}
{"smiles": "COCCCNC(=O)CCC(=O)Nc1ccc2nc(N3CCOCC3)cc(C)c2c1", "AC50": "inactive"}
{"smiles": "O=C(O)[C@H](Cc1c[nH]c2ccccc12)N1C(=O)c2ccccc2C1=O", "activity, negative = inhibition": "6.23% [at 11.4 µM] (inactive)"}
{"smiles": "CN1CCC(=C2c3ccccc3C=Cc3ccccc32)CC1", "AC50": "inactive"}
{"smiles": "CCn1nccc1C(=O)Nc1nc2ccccc2n1CCN1CCCCC1", "AC50": "inactive"}
{"smiles": "COC(=O)CCC(=O)NNC(=O)c1ccc(Br)cc1", "AC50": "inactive"}
{"smiles": "CC(=O)[C@@]1(O)Cc2c(O)c3c(c(O)c2[C@H](O[C@H]2C[C@H](N)[C@H](O)[C@H](C)O2)C1)C(=O)c1ccccc1C3=O", "AC50": "inactive"}
{"smiles": "Cc1nc(-c2cccnc2)sc1C(N)=O", "AC50": "inactive"}
{"smiles": "CCOc1cccc(C2C(C(=O)c3ccc(C)o3)=C(O)C(=O)N2Cc2ccncc2)c1", "note": "(stereo not given)", "AC50": "12.6 µM (active)"}
{"smiles": "CCCC[C@@H]1C[C@H]1C(NC(=O)c1ccco1)c1ccc(C(=O)OC)cc1", "note": "(stereo not given in full)", "AC50": "0.794 µM (active)"}
{"smiles": "c1ccc(-c2noc(-c3ccc4ccccc4c3)n2)cc1", "AC50": "inactive"}
{"smiles": "Cc1cc2c(nc1C)CCCN2C[C@@H](O)CN1CCN(C)CC1", "activity, negative = inhibition": "29.4% [at 11.4 µM] (inactive)"}
{"smiles": "O=C(O)c1c2c(c(O)c3c1CN(C1CCCCC1)CO3)OCN(C1CCCCC1)C2", "activity, negative = inhibition": "-1.96% [at 11.4 µM] (inactive)"}
{"smiles": "CCN(c1ccc(NC(=O)COC(=O)c2ccc3ccccc3n2)cc1)C(C)C", "AC50": "20 µM (active)"}
{"smiles": "OC[C@@H]1NC[C@@H](O)[C@H]1O", "AC50": "inactive"}
{"smiles": "CN=C(NC#N)NCCSC[C@H]1N=CN=C1C", "AC50": "inactive"}
{"smiles": "O=C(c1ccco1)N1CCC2(CC1)CN(Cc1cc(C(F)(F)F)cc(C(F)(F)F)c1)C2", "AC50": "inactive"}
{"smiles": "Cc1cc(C(C)(C)C)cc(C)c1CC1=NCCN1", "AC50": "inactive"}
{"smiles": "COc1ncnc(NS(=O)(=O)c2ccc(N)cc2)c1OC", "AC50": "inactive"}
{"smiles": "CC(O)(P(=O)(O)O)P(=O)(O)O", "activity, negative = inhibition": "-5.54% [at 25.6 µM] (inactive)"}
{"smiles": "CN1CCC(=C2c3ccccc3CC(=O)c3sccc32)CC1", "AC50": "inactive"}
{"smiles": "Cn1c(=O)n(C)c2cc([N+](=O)[O-])c(N3CCN(C(=O)c4ccccc4Cl)CC3)cc21", "AC50": "inactive"}
{"smiles": "Nc1ncnc2c1c(-c1ccc(Oc3ccccc3)cc1)cn2C1CCCC1", "AC50": "31.6 µM (active)"}
{"smiles": "C[C@@H]1/C=C\\CC(=O)OC[C@H](C)C(=O)N[C@@H](C)C(=O)OC1", "activity, negative = inhibition": "5.57% [at 11.4 µM] (inactive)"}
{"smiles": "O=C(CC(c1ccccc1)c1ccccc1)NCC1CCCO1", "note": "(stereo not given)", "AC50": "20 µM (active)"}
{"smiles": "CCN(CC)C(=O)c1ccc(O)c(OC)c1", "AC50": "inactive"}
{"smiles": "CC1=C(CC(=O)O)c2cc(F)ccc2/C1=C\\c1ccc(S(C)(=O)=O)cc1", "AC50": "inactive"}
{"smiles": "COc1cc2c(cc1OC)C(CCN)=NCC2", "activity, negative = inhibition": "-3.31% [at 11.4 µM] (inactive)"}
{"smiles": "O=C(c1cccc(F)c1)N1CCC2(CCCN(c3ccc(-c4ccccc4)cc3)C2)CC1", "AC50": "15.8 µM (active)"}
{"smiles": "CCCC[C@@H]1C[C@H]1C(NC(=O)c1ccco1)c1ccc(Cl)cc1", "note": "(stereo not given in full)", "AC50": "3.98 µM (active)"}
{"smiles": "CO[C@@H]1COC(=O)[C@H]2CCCN2C(=O)[C@@H](C)COC(=O)CCC[C@H]1C", "activity, negative = inhibition": "1.93% [at 11.4 µM] (inactive)"}
{"smiles": "COc1cccc(-c2nccc(NCc3ccc(OC)cc3OC)n2)c1", "activity, negative = inhibition": "-22.3% [at 2.29 µM] (inactive)"}
{"smiles": "O=C(O)C(=O)/C=C(\\O)c1ccc(Br)cc1", "activity, negative = inhibition": "-19.1% [at 11.4 µM] (inactive)"}
{"smiles": "O=C(O)c1cc([N+](=O)[O-])ccc1NCCCc1ccccc1", "AC50": "0.501 µM (active)"}
{"smiles": "CC(=O)c1ccc(N2CCC(c3cc(-c4ccc(Cl)cc4)n[nH]3)CC2)c([N+](=O)[O-])c1", "AC50": "3.98 µM (active)"}
{"smiles": "COc1cc(/C=C(/NC(=O)c2ccccc2Cl)C(=O)O)cc(OC)c1OC", "AC50": "inactive"}
{"smiles": "Cc1sc(N/N=C/c2cccnc2)nc1-c1ccccc1", "AC50": "0.355 µM (active)"}
{"smiles": "CN(C)c1ccc(-c2cncnc2-n2ccnc2)cc1", "activity, negative = inhibition": "15.2% [at 2.29 µM] (inactive)"}
{"smiles": "NC1CCN(c2cccc(Cl)n2)CC1", "AC50": "inactive"}
{"smiles": "COC(=O)[C@@]1(Cc2ccc(OC)cc2)[C@H]2c3cc(C(=O)N4CCCC4)n(Cc4cc(F)cc5c4OCOC5)c3C[C@H]2CN1C(=O)c1ccccc1", "AC50": "6.31 µM (active)"}
{"smiles": "COC(=O)C/C=C\\[C@@H](C)[C@@H](/C=N\\O[C@@H](C)CN1CCCc2nc(C)c(C)cc21)OC", "activity, negative = inhibition": "-19.3% [at 11.4 µM] (inactive)"}
{"smiles": "COC(=O)C(Cc1ccc(OC(=O)c2ccc(C(F)(F)F)cc2)cc1)N1Cc2ccccc2C1=O", "note": "(stereo not given)", "AC50": "8.91 µM (active)"}
{"smiles": "C[C@H](O/N=C1/[C@H]2O[C@@H]2[C@@H](O)[C@H]2[C@H]1CCn1c(=O)n(-c3ccccc3)c(=O)n12)c1cn([C@H]2COC[C@H]2O)nn1", "activity, negative = inhibition": "0.305% [at 11.4 µM] (inactive)"}
{"smiles": "N/C(CC(=O)Nc1cc(C(F)(F)F)ccc1Cl)=N\\O", "activity, negative = inhibition": "11.2% [at 11.4 µM] (inactive)"}
{"smiles": "O=C(N/N=C1/C[C@@H](O)[C@@H](O)[C@@H]2[C@H]3C(=O)N(c4ccc(F)cc4F)C(=O)[C@@H]3CC[C@@H]12)OCc1ccccc1", "activity, negative = inhibition": "-1.14% [at 11.4 µM] (inactive)"}
{"smiles": "Cc1ccccc1C(=O)Oc1ccc(Br)cc1C(=S)N1CCCC1", "AC50": "11.2 µM (active)"}
{"smiles": "Cc1ccccc1-c1nc(NC2CCNCC2)c2ccccc2n1", "activity, negative = inhibition": "10.8% [at 2.29 µM] (inactive)"}
{"smiles": "CC[C@H]1C2=C3C(CC[C@H]4C(OCc5ccc(F)cc5C(F)(F)F)OC[C@](C)([C@@H]34)N(C(=O)OC(C)(C)C)C2)C(COC)C1COC", "note": "(stereo not given in full)", "AC50": "inactive"}
{"smiles": "CCOc1ccc(CNC(=O)C2CC(=O)N(C3CCCC3)C2)cc1OC", "note": "(stereo not given)", "AC50": "inactive"}
{"smiles": "O=C(c1cccc(F)c1)N1CCC2(CCCN(c3cccc(-c4ccccc4)c3)C2)CC1", "AC50": "12.6 µM (active)"}
{"smiles": "Cc1sc(NC(=O)c2ccc(OCC(C)C)cc2)c(C(N)=O)c1-c1ccc(Cl)cc1Cl", "AC50": "0.562 µM (active)"}
{"smiles": "Cc1ccc(-n2nc3c(c2NC(=O)c2cccs2)CSC3)cc1", "AC50": "3.55 µM (active)"}
{"smiles": "C[C@@H](c1ccccc1)N1C(=O)[C@H]2[C@H]3[C@H](O)[C@H](O)C/C(=N/OC[C@@H](O)COCc4ccco4)[C@H]3CC[C@@H]2C1=O", "activity, negative = inhibition": "10.7% [at 11.4 µM] (inactive)"}
{"smiles": "CCOC(=O)c1cnc(-c2ccccc2)nc1Oc1cccc(Cl)c1", "AC50": "11.2 µM (active)"}
{"smiles": "COc1ccc(CNc2ncncc2-c2ccccc2C(F)(F)F)c(OC)c1", "activity, negative = inhibition": "-25.4% [at 2.29 µM] (inactive)"}
{"smiles": "C[C@@H]1C[C@H](OC(=O)[C@@H](O)c2ccccc2)CC(C)(C)N1C", "AC50": "inactive"}
{"smiles": "Cc1ccc(Cl)c(Nc2ccccc2C(=O)O)c1Cl", "AC50": "7.94 µM (active) and 1.26 µM (active)"}
{"smiles": "CCOc1ccc(CCNC(=O)C2CCN(S(=O)(=O)CC)CC2)cc1OCC", "AC50": "inactive"}
{"smiles": "NC(=O)c1cc[n+](CC2=C(C(=O)O)N3C(=O)[C@@H](NC(=O)[C@H](c4ccccc4)S(=O)(=O)[O-])[C@@H]3SC2)cc1", "AC50": "inactive"}
{"smiles": "COc1ccc(/C=N/NC(=O)CCCOc2ccc(Cl)cc2Cl)cc1[N+](=O)[O-]", "AC50": "2.24 µM (active)"}
{"smiles": "Cc1ccc(NS(=O)(=O)c2ccc(OCC(=O)Nc3cccc([N+](=O)[O-])c3)c(C)c2)cc1", "AC50": "1.26 µM (active)"}
{"smiles": "CC[N+](C)(CC)CCN1C(=O)c2ccccc2S1(=O)=O", "activity, negative = inhibition": "-0.798% [at 11.4 µM] (inactive)"}
{"smiles": "COc1cc(C2C(C#N)=C(N)N(Nc3ccccc3)C3=C2C(=O)CC(C)(C)C3)ccc1OCc1cccc(F)c1", "note": "(stereo not given)", "AC50": "3.98 µM (active)"}
{"smiles": "CCNc1ncc2nc(-c3cccs3)c(=O)n(CCc3ccccc3)c2n1", "AC50": "inactive"}
{"smiles": "Cc1ccc(NC(=O)Cn2nc([N+](=O)[O-])c(Br)c2C)cc1C", "AC50": "14.1 µM (active)"}
{"smiles": "C[C@@]1(C(=O)O)CCC[C@@H]1C(=O)O", "activity, negative = inhibition": "2.33% [at 11.4 µM] (inactive)"}
{"smiles": "NC[C@@H]1O[C@H](O[C@@H]2[C@H](O[C@@H]3O[C@H](CO)[C@@H](COC[C@H]4O[C@@H](CN)[C@@H](O)[C@@H](O)[C@@H]4N)[C@@H]3O)[C@@H](O)[C@@H](N)C[C@H]2N)[C@@H](N)[C@H](O)[C@@H]1O", "activity, negative = inhibition": "-9.36% [at 25.6 µM] (inactive)"}
{"smiles": "CCOc1ccc(-c2cc(CCCC(=O)NCCc3ccc(OC)c(OC)c3OC)no2)cc1", "AC50": "1 µM (active)"}
{"smiles": "C[C@@]12CCC(=O)C=C1CC[C@H]1[C@H]3CC[C@](O)(C(=O)CO)[C@]3(C)CC(=O)[C@@H]12", "AC50": "inactive"}
{"smiles": "CN1CCN(c2ncnc3ccc(-c4cccc(NS(C)(=O)=O)c4)cc23)CC1", "activity, negative = inhibition": "22.3% [at 2.29 µM] (inactive)"}
{"smiles": "CCCc1nc2sc3ccccc3c(=O)c2c(=O)n1CCOC", "AC50": "inactive"}
{"smiles": "Cc1nn(Cc2ccc(Cl)cc2)c(C)c1NC(=O)CSc1nc2c(c(C(F)(F)F)n1)CCc1ccccc1-2", "AC50": "1.41 µM (active)"}
{"smiles": "Cc1cccc(CNc2ncncc2-c2ccc(C(=O)N(C)C)cc2)c1", "activity, negative = inhibition": "2.16% [at 2.29 µM] (inactive)"}
{"smiles": "Cn1c(=O)c(-c2cccc(C#N)c2)nc2cnc(Oc3ccccc3)nc21", "AC50": "inactive"}
{"smiles": "OCCCSCCO", "activity, negative = inhibition": "11.5% [at 11.4 µM] (inactive)"}
{"smiles": "CN(C)C(=O)c1ccc(-c2cncnc2Nc2ccccc2)cc1", "activity, negative = inhibition": "-3.51% [at 2.29 µM] (inactive)"}
{"smiles": "CS(=O)(=O)Nc1cccc(-c2ccc3ncnc(NC4CCNCC4)c3c2)c1", "activity, negative = inhibition": "-5.87% [at 2.29 µM] (inactive)"}
{"smiles": "O=C(c1ccccc1)c1c[nH]c(C(=O)NCCCN2CCOCC2)c1", "AC50": "inactive"}
{"smiles": "CN(C)c1ccc(-c2ccc3ncnc(NC4CC4)c3c2)cc1", "activity, negative = inhibition": "4.64% [at 2.29 µM] (inactive)"}
{"smiles": "COC(=O)[C@H]1C[C@@H]1[C@H](NC(=O)c1cccnc1)c1ccccc1", "AC50": "inactive"}
{"smiles": "COc1ccc([C@@H](Nc2ncccn2)c2cc3c(cc2O)OCO3)cc1", "AC50": "3.16 µM (active)"}
{"smiles": "O=C(O)[C@@H]1[C@@H](C(=O)NCc2ccncc2)[C@@H]2C=C[C@@H]1O2", "activity, negative = inhibition": "-12.4% [at 11.4 µM] (inactive)"}
